For 40 compounds, growth results are on record in PubChem BioAssay (NCI).

“And” between values parts separate entries of the source, which are not always exact repeats. Equal entries are not always repeated. The panel holds about 83,000 compounds, 20% with a hit somewhere; the sample as a whole holds those more often.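 96-well plates, one dose, 48 hours. Percent growth reported; active if below 10.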 The source made the active and inactive calls.

The subject of one assay is CAKI-1 renal. As to the kind of experiment: NCI-60 one-dose screen, 48 h (100 = growth as untreated, 0 = no growth, -100 = all killed). To be noted: 10 µM unless noted.
As to `O=C(/C=C/C=C/c1csc(Br)n1)NO`, the growth was 83.9% (inactive).

As for `O=C(CCCCCCNC(=O)C(O)(O)C(F)(F)F)Nc1ncc(-c2ccc(Br)cc2)s1`, the growth is -32.8% (active).

For the compound `Cc1cc(C)cc(NC2=C(Cl)C(=O)c3nc(C)ccc3C2=O)c1`, the growth is 89.6% (inactive).

With `C[C@@H]1OCC2(CCN(c3cnc(C(=O)Nc4cc(F)cc5cccnc45)cn3)CC2)[C@@H]1N`, the growth was 45.8% (inactive).

Turning to `CN1CCN(c2ccc(Nc3nc(NCCCNS(=O)(=O)c4ccccc4)c4sccc4n3)cc2)CC1`, the growth was 30.8% (inactive).

Consider `CCCCCCNC(=O)Oc1ccc(/C(=C(/C)c2ccc(OC)cc2)c2ccc(OCCN3CCCCCC3)cc2)cc1`, for which the growth was 17.3% (inactive).

With `O=[N+]([O-])c1ccc(NC(=S)NNC(=S)Nc2ccc(Br)cc2)cc1`, the growth is 75.6% (inactive).

In the case of `C#C[C@]1(O)CC[C@H]2[C@@H]3CC=C4c5sc(N6CCN(C)CC6)nc5CC[C@]4(C)[C@H]3CC[C@@]21C`, the growth is 54.2% (inactive).

For the compound `CN1CCN(Cc2ccc(NC(=O)c3cncc(C#Cc4cnc5ccc(NCCO)nn45)c3)cc2C(F)(F)F)CC1`, the growth was -3.82% (active).

In the case of `C#CCOc1cccc(/C(N)=N/C(N)=N/c2nc3ccccc3s2)c1`, the growth is 73.5% (inactive).

Turning to `NC(N)=NS(=O)(=O)c1ccc(N=Nc2c(N)nn(-c3ccc([N+](=O)[O-])cc3[N+](=O)[O-])c2N)cc1`, the growth is 90.5% (inactive).

In the case of `N#Cc1c(-c2cccs2)cc(-c2cnccn2)nc1SCC(=O)N/N=C/c1cccs1`, the growth is 30% (inactive).

With `COc1cc(C(=O)c2cc(C(C)=O)c3ccc(C)cn23)cc(OC)c1OC`, the growth is 34.3% (inactive).

`Brc1ccc(-c2cc(-c3ccc4c(c3)OCCO4)n[nH]2)s1`: the growth is 31.7% (inactive).

The subject of the next assay is A498 renal. Described as above. To be noted: 10 µM unless noted.
For the compound `N#Cc1nc(-c2ccccc2)oc1N1CCC(C2(C(F)(F)F)N=N2)CC1`, the growth is 85.4% (inactive).

In the case of `CNC(=O)c1cc(N2CCc3cc(NC(=O)Nc4ccc(N5CCOCC5)c(C(F)(F)F)c4)ccc32)ccn1`, the growth is 60% (inactive).

In the case of `O=C(CCCCCCNC(=O)C(O)(O)C(F)(F)F)Nc1ccc(Br)cc1`, the growth was -13.9% (active).

Regarding `Cc1csc(/N=C(N)/N=C(\N)c2cccnc2)n1`, the growth is 59.6% (inactive).

With `C=C1CCc2nc(SCC(=O)O)ccc2N1`, the growth is 85.7% (inactive).

On to `CCCCOc1ccc(S(=O)(=O)N2CCN(c3nc(C)cc(N4CCOCC4)n3)CC2)cc1`, for which the growth was 37.1% (inactive).

In the case of `CCn1c2ccc(/C=N/N(C)S(=O)(=O)CCN(C)C)cc2c2cc(/C=N/N(C)S(=O)(=O)CCN(C)C)ccc21`, the growth was 85.3% (inactive).

Turning to `NCCNC(=O)c1cccc(COc2ccccc2NC(=O)c2cc(Br)c(Br)[nH]2)c1`, the growth was 81.1% (inactive).

With `CNC(=O)Nc1ccc(Nc2cc(-c3ccc(-n4cccn4)cc3)[nH]n2)c(C)c1`, the growth is 129% (inactive).

Regarding `CCN(CC)c1ccc(/C=N/NC(=O)c2ccc(S(N)(=O)=O)cc2)c(O)c1`, the growth was 24% (inactive).

As for `COc1cc(-c2nc(-c3ccccc3)[nH]c2-c2ccnc(NCCCNS(=O)(=O)c3cccc(F)c3)n2)ccc1F`, the growth is 68.9% (inactive).

Consider `C/C=C/CC(C)C(O)[C@H](NC(=O)[C@@H]1CCCN1C(=O)[C@](C)(CC)NC(=O)CCCCCCCCC)C(=O)N[C@@](C)(CC)C(=O)N[C@@H](CCC(N)=O)C(=O)N[C@H](CCC(N)=O)C(=O)NC(C)(C)C(=O)NC(C)(C)C(=O)N[C@@H](CCC(N)=O)C(=O)N[C@H](CC(C)C)C(=O)N[C@H](CO)CC(C)C` (some centres undefined), for which the growth was 12.7% (inactive) and -50.9% (active).

Turning to `O=S(=O)(NCCCNc1nccc(-c2[nH]c(-c3ccccc3)nc2-c2ccc(F)c(O)c2)n1)c1ccc(C(F)(F)F)cc1`, the growth is 28.3% (inactive).

As for `N#Cc1c(-c2cccs2)c(C#N)c(=O)n(Cc2nc3ccccc3[nH]2)c1N`, the growth is 118% (inactive).

Take `Cc1ccc2c(n1)C(=O)C(Cl)=C(Nc1ccccc1C(=O)OC(C)(C)C)C2=O`: the growth is 92.3% (inactive).

Take `Brc1cccc(-c2cc(-c3ccc4c(c3)OC=CO4)[nH]n2)c1`: the growth is 42.6% (inactive).

Take `CN1CCN(CCCCCC(=O)Nc2nc(-c3cccc(NS(=O)(=O)c4cccc5c(N(C)C)cccc45)c3)cs2)CC1`: the growth was 88.6% (inactive).

In the case of `O=C(CSc1nnc(-c2ccc(Cl)cc2)n1-c1ccccc1)Nc1ccc(Cl)cc1`, the growth is 41.4% (inactive).

Regarding `NC1[C@H]2CN(c3cnc(C(=O)Nc4cc(F)cc5cccnc45)cn3)C[C@@H]12` (some centres undefined), the growth was 75.4% (inactive).

In the case of `CC1CCN(CC(=O)Nn2c(COc3ccccc3)nc3ccccc3c2=O)CC1`, the growth was 81.8% (inactive).

With `CCCCSC1=C(Cl)CN(c2ccccc2)C1=O`, the growth was 108% (inactive).

For `CC1=Cc2ccccc2OC12C=Cc1ccccc1O2` (centres undefined), the growth is 117% (inactive).

On to `Brc1ccc(-c2cc(-c3ccc4c(c3)OC=CO4)n[nH]2)s1`, for which the growth was 90.7% (inactive).

Take `CC1=C(C)C(=O)C(Nc2cccc(C(=O)OC(C)(C)C)c2)=CC1=O`: the growth was 66.9% (inactive).

In the case of `CCCC/C(=C\c1ccc(O)c(O)c1)C(=O)NC(Cc1ccccc1)C(=O)C(=O)NCCc1ccc(OC)cc1` (centres undefined), the growth was 85.7% (inactive).

Consider `CCN(CC)c1ccc(/C=N/NC(=O)c2ccc(NS(C)(=O)=O)cc2)c(O)c1`, for which the growth was 18.9% (inactive).

For the compound `O=C(/C=C/C=C/c1csc(Br)n1)NO`, the growth is 92.8% (inactive).

Regarding `O=C(CCCCCCNC(=O)C(O)(O)C(F)(F)F)Nc1ncc(-c2ccc(Br)cc2)s1`, the growth is -41.2% (active).

`Cc1cc(C)cc(NC2=C(Cl)C(=O)c3nc(C)ccc3C2=O)c1`: the growth is 88.3% (inactive).

For `C[C@@H]1OCC2(CCN(c3cnc(C(=O)Nc4cc(F)cc5cccnc45)cn3)CC2)[C@@H]1N`, the growth is 71.9% (inactive).

Turning to `CN1CCN(c2ccc(Nc3nc(NCCCNS(=O)(=O)c4ccccc4)c4sccc4n3)cc2)CC1`, the growth is 131% (inactive).

In the case of `CCCCCCNC(=O)Oc1ccc(/C(=C(/C)c2ccc(OC)cc2)c2ccc(OCCN3CCCCCC3)cc2)cc1`, the growth was 64.2% (inactive).

As to `O=[N+]([O-])c1ccc(NC(=S)NNC(=S)Nc2ccc(Br)cc2)cc1`, the growth is 82.5% (inactive).

For the compound `C#C[C@]1(O)CC[C@H]2[C@@H]3CC=C4c5sc(N6CCN(C)CC6)nc5CC[C@]4(C)[C@H]3CC[C@@]21C`, the growth is 86% (inactive).

For the compound `CN1CCN(Cc2ccc(NC(=O)c3cncc(C#Cc4cnc5ccc(NCCO)nn45)c3)cc2C(F)(F)F)CC1`, the growth was -94.3% (active).

Take `C#CCOc1cccc(/C(N)=N/C(N)=N/c2nc3ccccc3s2)c1`: the growth is 122% (inactive).

Turning to `NC(N)=NS(=O)(=O)c1ccc(N=Nc2c(N)nn(-c3ccc([N+](=O)[O-])cc3[N+](=O)[O-])c2N)cc1`, the growth was 94.5% (inactive).

For `N#Cc1c(-c2cccs2)cc(-c2cnccn2)nc1SCC(=O)N/N=C/c1cccs1`, the growth is 25.5% (inactive).

For `COc1cc(C(=O)c2cc(C(C)=O)c3ccc(C)cn23)cc(OC)c1OC`, the growth was 38.3% (inactive).

As to `Brc1ccc(-c2cc(-c3ccc4c(c3)OCCO4)n[nH]2)s1`, the growth was 40.3% (inactive).
